Data as given in PubChem BioAssay.
Activity calls are given as the source filed them.

Columns and labels:
[1] = system: Plasmodium falciparum Sir2 (PF13_0152, Sir2A); assay: Plasmodium falciparum Sir2A binding compounds – biochemical, small-molecule microarray, 635 nm fluorescence, primary screen (AID 1098); conditions: fluorescence 635 nm, higher = more signal;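 also: score merges spot fluorescence intensity with its signal-to-noise ratio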
[2] = probe aDKK1 binding to arrayed compounds – biochemical, biotinylated probe, 635/667 nm fluorescence, primary screen (AID 1099); conditions: small-molecule microarray, higher = more signal;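 also: score merges 667nm spot fluorescence with signal to noise across triplicate slides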
[3] = probe aCHRDL2 binding to arrayed compounds – biochemical, biotinylated probe, 635/667 nm fluorescence, primary screen (AID 1100); conditions: small-molecule microarray, higher = more signal
[4] = change in splice reporter luminescence, either direction, cell-based, HEK293, spliceosome inhibition project, primary screen (AID 1101); conditions: HEK293 splicing luciferase reporter, 24 h, higher = more signal, called active from +8 up or from −8 down;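 also: HEK293 cells carrying a splicing-competent luciferase reporter gene; test concentration not given here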
[5] = target: Fibroblast growth factor 10 (Homo sapiens) (UniProt O15520); assay: compounds binding fibroblast growth factor 10 – biochemical, small-molecule microarray, 635 nm fluorescence, primary screen (AID 1102); conditions: FGF10 binding, fluorescence 635 nm, higher = more signal
Fibroblast growth factor 10 (Homo sapiens), sequence (O15520 whole entry, looked up): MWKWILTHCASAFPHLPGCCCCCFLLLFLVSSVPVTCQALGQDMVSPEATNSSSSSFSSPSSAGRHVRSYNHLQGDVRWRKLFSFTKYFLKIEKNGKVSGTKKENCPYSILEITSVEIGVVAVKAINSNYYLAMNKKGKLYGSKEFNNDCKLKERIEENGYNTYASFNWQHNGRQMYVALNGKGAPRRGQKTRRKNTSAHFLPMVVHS

[6] = system: glycogen synthase kinase-3 (GSK3A per assay name; protocol says GSK3B); assay: compounds binding glycogen synthase kinase-3 – biochemical, small-molecule microarray, 635 nm fluorescence, GSK3A, primary screen (AID 1103); conditions: fluorescence 635 nm, higher = more signal; also: the record names both GSK3A and GSK3B
[7] = target: Epidermal growth factor receptor (Homo sapiens) (UniProt P00533); assay: compounds binding epidermal growth factor receptor – biochemical, small-molecule microarray, 635 nm fluorescence, primary screen (AID 1104); conditions: EGFR binding, higher = more signal;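 also: score merges 667 nm emission intensity with spot signal to noise over triplicate slides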
Epidermal growth factor receptor (Homo sapiens), sequence (P00533 whole entry, looked up): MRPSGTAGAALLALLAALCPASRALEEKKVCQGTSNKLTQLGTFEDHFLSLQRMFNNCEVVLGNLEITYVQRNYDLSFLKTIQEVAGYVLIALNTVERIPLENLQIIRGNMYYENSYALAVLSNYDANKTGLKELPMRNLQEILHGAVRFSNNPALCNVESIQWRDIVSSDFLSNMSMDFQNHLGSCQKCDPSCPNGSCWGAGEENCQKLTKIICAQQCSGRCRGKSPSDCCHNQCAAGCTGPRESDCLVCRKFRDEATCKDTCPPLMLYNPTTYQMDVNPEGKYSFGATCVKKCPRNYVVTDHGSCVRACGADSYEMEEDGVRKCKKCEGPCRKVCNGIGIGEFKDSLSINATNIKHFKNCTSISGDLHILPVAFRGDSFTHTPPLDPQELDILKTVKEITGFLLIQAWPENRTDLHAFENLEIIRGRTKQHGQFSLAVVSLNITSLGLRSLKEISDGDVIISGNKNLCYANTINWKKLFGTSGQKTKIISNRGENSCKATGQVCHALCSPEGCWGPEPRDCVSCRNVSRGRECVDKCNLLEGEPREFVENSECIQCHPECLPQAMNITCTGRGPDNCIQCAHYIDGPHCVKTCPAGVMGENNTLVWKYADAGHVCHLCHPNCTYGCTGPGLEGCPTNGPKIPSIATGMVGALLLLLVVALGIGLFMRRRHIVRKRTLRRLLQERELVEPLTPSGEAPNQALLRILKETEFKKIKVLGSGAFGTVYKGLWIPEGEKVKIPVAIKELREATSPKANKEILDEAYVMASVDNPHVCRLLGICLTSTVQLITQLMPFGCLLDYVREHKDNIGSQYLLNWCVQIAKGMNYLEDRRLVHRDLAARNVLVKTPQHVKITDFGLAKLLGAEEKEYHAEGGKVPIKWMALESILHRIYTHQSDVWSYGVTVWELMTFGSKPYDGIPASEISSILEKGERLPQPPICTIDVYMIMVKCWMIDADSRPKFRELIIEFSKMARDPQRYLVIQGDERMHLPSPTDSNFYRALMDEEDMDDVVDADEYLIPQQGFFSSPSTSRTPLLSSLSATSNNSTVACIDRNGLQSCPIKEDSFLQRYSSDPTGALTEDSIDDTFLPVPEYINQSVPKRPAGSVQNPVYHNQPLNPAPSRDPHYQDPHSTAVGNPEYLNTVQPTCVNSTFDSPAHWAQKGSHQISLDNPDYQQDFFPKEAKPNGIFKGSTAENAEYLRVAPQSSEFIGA

[8] = target: Follistatin-related protein 3 (Homo sapiens) (UniProt O95633); assay: compounds binding follistatin-related protein 3 – biochemical, small-molecule microarray, 635 nm fluorescence, primary screen (AID 1105); conditions: FSTL3 binding, higher = more signal;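 also: score merges emission near 667 nm and signal to noise per printed spot across three slides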
Follistatin-related protein 3 (Homo sapiens), sequence (O95633 whole entry, looked up): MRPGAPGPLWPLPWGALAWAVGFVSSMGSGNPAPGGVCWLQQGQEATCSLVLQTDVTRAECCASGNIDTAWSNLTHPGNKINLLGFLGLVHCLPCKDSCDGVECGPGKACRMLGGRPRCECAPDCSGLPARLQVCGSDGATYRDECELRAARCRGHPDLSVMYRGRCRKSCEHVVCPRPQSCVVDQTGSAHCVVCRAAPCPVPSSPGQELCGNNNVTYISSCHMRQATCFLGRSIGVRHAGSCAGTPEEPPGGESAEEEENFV

[9] = target: Dickkopf-related protein 1 (Homo sapiens) (UniProt O94907); assay: small molecules binding DKK1 protein – biochemical, small-molecule microarray, 635 nm fluorescence scan, primary screen (AID 1106); conditions: higher = more signal;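 also: score merges emission near 667 nm with signal to noise over three replicate slides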
Dickkopf-related protein 1 (Homo sapiens), sequence (O94907 whole entry, looked up): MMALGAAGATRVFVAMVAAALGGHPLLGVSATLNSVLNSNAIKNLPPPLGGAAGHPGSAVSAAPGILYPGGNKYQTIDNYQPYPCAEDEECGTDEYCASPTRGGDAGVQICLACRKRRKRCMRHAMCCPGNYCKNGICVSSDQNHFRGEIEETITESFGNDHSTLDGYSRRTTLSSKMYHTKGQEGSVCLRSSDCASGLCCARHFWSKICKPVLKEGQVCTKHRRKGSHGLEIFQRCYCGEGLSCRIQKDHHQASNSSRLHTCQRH

[10] = system: Inhibin beta A chain (activin A); assay: small molecules binding activin A – biochemical, small-molecule microarray, 635 nm fluorescence scan, primary screen (AID 1107); conditions: INHBA, higher = more signal;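 also: mouse activin A protein probed at 4.33 µg/mL on printed slides; score merges bound-protein fluorescence near 667 nm with spot signal-to-noise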
[11] = system: Human papillomavirus type 1a protein E7 (residues 44-93); assay: small molecules binding HPV E7 44-93 – biochemical, small-molecule microarray, residues 44-93, 635 nm fluorescence, primary screen (AID 1108); conditions: fluorescence 635 nm, higher = more signal;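 also: E7 fragment applied at 1 µg/mL in TBST for 1 h at 4 C; score combines spot fluorescence with its signal to noise ratio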
[12] = hepatitis C replication reporter changes, two-sided – Huh7 cells, luciferase reporter, HCV replication inhibitor project, primary screen (AID 1109); conditions: Huh7 HCV replicon luciferase reporter, 48 h; higher = more signal;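 also: huh7 hepatoma cells harbouring a luciferase neomycin HCV replicon reporter; luciferase luminescence as measure of HCV replicon replication; test concentration not given here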
[13] = target: Left-right determination factor 2 (Homo sapiens) (UniProt O00292); assay: small molecules binding LEFTY2 protein – biochemical, small-molecule microarray, 635 nm fluorescence scan, primary screen (AID 1110); conditions: higher = more signal
Left-right determination factor 2 (Homo sapiens), sequence (O00292 whole entry, looked up): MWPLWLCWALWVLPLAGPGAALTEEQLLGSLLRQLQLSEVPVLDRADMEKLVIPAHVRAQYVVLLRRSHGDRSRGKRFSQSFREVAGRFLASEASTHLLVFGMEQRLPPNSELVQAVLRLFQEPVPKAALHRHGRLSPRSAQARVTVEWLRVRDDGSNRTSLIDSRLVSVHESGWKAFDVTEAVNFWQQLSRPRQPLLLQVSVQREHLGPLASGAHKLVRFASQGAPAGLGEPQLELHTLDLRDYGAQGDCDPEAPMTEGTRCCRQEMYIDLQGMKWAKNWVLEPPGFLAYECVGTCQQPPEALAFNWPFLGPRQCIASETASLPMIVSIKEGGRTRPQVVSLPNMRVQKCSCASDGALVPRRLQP

[14] = target: Calmodulin-1 (Homo sapiens) (UniProt P0DP23); assay: small molecules binding calmodulin-1 with EGTA – biochemical, small-molecule microarray, Cy5-labelled CALM1, profiling panel (AID 1111); conditions: Cy5-CALM1 binding fluorescence, higher = more signal;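 also: labelled calmodulin applied in Tris saline Tween buffer holding calcium plus EGTA and DTT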
[15] = target: Calmodulin-1 (Homo sapiens) (UniProt P0DP23); assay: small molecules binding Ca-loaded calmodulin-1 – biochemical, small-molecule microarray, Cy5-labelled CALM1, plus calcium, artefact control for SMM control-protein annotation, profiling panel (AID 1112); conditions: Cy5-CALM1 binding fluorescence, higher = more signal;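 also: score merges spot fluorescence with signal to noise from triplicate slides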
[16] = probe aWnt5a binding to arrayed compounds – biochemical, biotinylated probe, 635/667 nm fluorescence, primary screen (AID 1113); conditions: small-molecule microarray, higher = more signal;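 also: score merges 667 nm fluorescence intensity with signal-to-noise per printed feature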
[17] = probe aShh binding to arrayed compounds – biochemical, biotinylated probe, 635/667 nm fluorescence, primary screen (AID 1114); conditions: small-molecule microarray, higher = more signal;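 also: probe is biotin-labelled aShh protein from a stem cell growth factor screen; measures binding of labelled protein to compounds printed on the slide; score merges feature fluorescence at 667 nm with signal-to-noise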
[18] = probe aNog binding to arrayed compounds – biochemical, biotinylated probe, 635/667 nm fluorescence, primary screen (AID 1115); conditions: small-molecule microarray, higher = more signal;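 also: probe is biotinylated aNog protein used at 0.15 µg/mL for 1 h at 4 C; z-score combines 667 nm fluorescence of each spot with its signal to noise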
[19] = target: Torsin-1A-interacting protein 1 (Homo sapiens) (UniProt Q5JTV8); assay: compound microarray binding of lysate hLAP1 – cell lysate, small-molecule microarray, COS7 lysate, 635/667 nm fluorescence, primary screen (AID 1116); conditions: 635 nm fluorescence, higher = more signal
Torsin-1A-interacting protein 1 (Homo sapiens), sequence (Q5JTV8 whole entry, looked up): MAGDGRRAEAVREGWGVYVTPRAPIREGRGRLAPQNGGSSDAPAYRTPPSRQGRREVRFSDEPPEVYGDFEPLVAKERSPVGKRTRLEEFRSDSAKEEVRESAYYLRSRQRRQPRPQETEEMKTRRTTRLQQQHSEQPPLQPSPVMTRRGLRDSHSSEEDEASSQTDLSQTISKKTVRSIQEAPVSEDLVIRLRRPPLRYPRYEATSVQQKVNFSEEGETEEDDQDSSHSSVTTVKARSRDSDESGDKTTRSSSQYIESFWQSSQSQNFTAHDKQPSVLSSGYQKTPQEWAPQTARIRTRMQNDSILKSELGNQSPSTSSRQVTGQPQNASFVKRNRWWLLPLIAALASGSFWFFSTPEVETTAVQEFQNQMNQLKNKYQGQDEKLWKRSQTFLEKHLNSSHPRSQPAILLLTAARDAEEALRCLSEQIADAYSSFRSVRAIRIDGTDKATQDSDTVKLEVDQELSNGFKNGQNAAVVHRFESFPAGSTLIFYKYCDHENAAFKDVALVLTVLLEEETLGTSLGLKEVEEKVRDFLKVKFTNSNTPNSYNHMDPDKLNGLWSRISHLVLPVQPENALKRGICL

[20] = target: Alpha-bungarotoxin (Bungarus multicinctus) (UniProt P60615); assay: compounds binding labelled alpha-BTX control protein – biochemical, small-molecule microarray, Alexa647 label, 635/667 nm fluorescence, artefact control for SMM control protein annotation, profiling panel (AID 1117); conditions: alpha-BTX-A647 binding fluorescence, higher = more signal
Alpha-bungarotoxin (Bungarus multicinctus), sequence (P60615 whole entry, looked up): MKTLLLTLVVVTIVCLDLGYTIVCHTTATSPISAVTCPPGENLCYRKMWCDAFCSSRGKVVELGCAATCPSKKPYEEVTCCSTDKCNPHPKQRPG

Structure (SMILES) | composite z-score [1] | composite z-score [2] | composite z-score [3] | z-score [4] | composite z-score [5] | composite z-score [6] | composite z-score [7] | composite z-score [8] | composite z-score [9] | composite z-score [10] | composite z-score [11] | z-score [12] | composite z-score [13] | composite z-score [14] | composite z-score [15] | composite z-score [16] | composite z-score [17] | composite z-score [18] | composite z-score [19] | composite z-score [20]
C[C@@H]1C=CCC(=O)OC[C@H]2O[C@@H](C=C[C@@H]2O)[C@H](C)C=CCC(=O)OC[C@H]2O[C@H]1C=C[C@@H]2O | 0.489 | -0.384 | -1.67 | -2.62 (inactive) | 1.22 | 1.18 | 1.41 | 1.47 | 2.11 | 1.16 | 0.14 | -0.541 | 1.53 | -0.365 | -2.23 | 0.275 | 0.186 | 0.854 | 0.196 | -0.22
Cc1ccc(S(=O)(=O)c2cc3oc2CC[C@@H](CO)NC(=O)N(C)Cc2cn(nn2)C[C@H](Cc2ccccc2)NC3=O)cc1 | 1.36 | -0.122 | -0.0291 | -0.0233 (inactive) | -0.0287 | 0.164 | -0.497 | -0.233 | -0.266 | -0.171 | -0.398 | -0.376 | -0.587 | 0.212 | 0.175 | -0.1 | 0.483 | 0.402 | 0.781 | 0.513
CCCNC(=O)[C@@H]1c2ccccc2C(=O)N(C2CCCCC2)[C@H]1c1ccc(CO)cc1 | 0.941 | 0.331 | 0.533 | -0.618 (inactive) | 0.965 | 1.3 | 0.432 | 0.958 | 0.315 | 0.397 | 1.44 | -1.32 | 0.454 | 0.674 | -0.616 | -0.131 | 0.131 | -0.278 | 0.65 | 0.765
CN1C(=O)C2C=CC(C(O)C3CC=CCC3)N(Nc3ccccc3)C2C1=O (stereo not given) | 1.09 | 0.642 | 0.533 | 1.2 (inactive) | 0.989 | 0.879 | 1.07 | 1.45 | 1.06 | 1.3 | 1.24 | -0.556 | 0.76 | 1.55 | 0.129 | -0.0792 | -0.0289 | 0.897 | 0.764 | 1.58
CO[C@H]1COC(=O)CC=C[C@H](C)[C@@H](OC)COC(=O)CC=C[C@@H]1C | 0.697 | -0.546 | -1.11 | -1.06 (inactive) | 0.597 | 0.309 | 0.751 | 0.522 | 0.991 | 0.716 | -0.366 | -0.0985 | 0.724 | -1.61 | -1.87 | -0.181 | 0.126 | -0.63 | -0.0807 | -0.86
C=CC(=O)O[C@@H](Cc1ccccc1)[C@H]1C2C=CCCC=C2CN1Cc1cccc(Cl)c1 (stereo not given in full) | -0.426 | 0.0657 | 0.502 | -0.855 (inactive) | -0.281 | -1.21 | -0.506 | -0.87 | -0.143 | 1.11 | -2.98 | -1.08 | -0.195 | -0.82 | 0.484 | -0.148 | 0.0022 | -0.267 | -0.103 | -0.439
CC(C)=C1C(=O)C(c2ccccc2)=C2CN3C(=O)N(CCc4ccccc4)C(=O)[C@]3(Cc3ccccc3)[C@H]21 | -0.34 | 0.809 | 1.25 | 0.514 (inactive) | -0.316 | -0.121 | -0.972 | -0.356 | -1.86 | 0.64 | -1.85 | 0.219 | -1.54 | 1.31 | 0.197 | -0.0384 | 0.251 | -0.408 | -0.0829 | -0.496
COc1cc(CO)cc(I)c1O[C@H]1C=C(C(=O)NCCO)C[C@@H](N(CC2CCCCC2)C(=O)c2cc3ccccc3oc2=O)[C@@H]1O | -0.375 | -0.34 | -0.293 | -0.00607 (inactive) | 0.975 | 0.0996 | 0.6 | 0.797 | 0.174 | 0.14 | -0.376 | 0.806 | 0.252 | 0.0059 | -0.857 | -0.185 | -0.0904 | -0.446 | 0.646 | -0.431
O=C1NC(=O)C2C1C=CC(C(O)C=Cc1ccc([N+](=O)[O-])cc1)N2Nc1ccccn1 (stereo not given) | 1.1 | 0.141 | 0.239 | 1.5 (inactive) | 0.267 | -0.0039 | 1.07 | 0.479 | 0.697 | 1.32 | -0.581 | 0.807 | 0.909 | -0.438 | -0.544 | -0.14 | 0.265 | -0.142 | 1.45 | 0.224
COCCOC(=O)N1C(=O)[C@@]2(c3cc(C#CCCO)ccc31)[C@H](c1ccc(OCCO)cc1)N1[C@H](c3ccccc3)[C@H](c3ccccc3)OC(=O)[C@H]1[C@@H]2C(=O)NC[C@H](O)c1ccccc1 | 1.3 | 0.0564 | -0.0641 | -0.6 (inactive) | 1.31 | 1 | 0.776 | 1.41 | 0.923 | 0.701 | 1.39 | -1.13 | 0.795 | 0.969 | 0.003 | -0.001 | -0.0904 | -0.213 | 1.29 | 1.05
